High-throughput results (PubChem BioAssay)
ATXN2 expr inh: ATXN2 expression inhibition | HEK-293 ATXN2-luciferase reporter, luminescence, 24 h | Potency, µM (highest dose often 57 µM), for the others: top-dose activity change, negative = inhibition, usual class: inhibitors | 360,000 tested, 0.72% active | AID 1745845; also: % is scaled to controls: 0 for no effect and ±100 for the full control effect; nearly all actives have a fitted effect of over 55% in size
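qHTS (up to 57 uM final) was run with 24 h compound exposure of reporter cells at 37 °C. Each well was multiplexed: SteadyGlo luminescence measured ATXN2-luciferase expression after a fluorogenic Gly-Phe-AFC viability readout (25 uM final).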
KB-3-1 tox: KB-3-1 parental cell cytotoxicity | KB-3-1 viability, CellTiter-Glo ATP luminescence, 72 h | Potency, µM (titrated, usually from 46.1 µM), hits mostly cytotoxic | 400,000 tested, 1.4% active; also: % is scaled to controls: 0 for no effect and ±100 for the full control effect; nearly all actives have a fitted effect of over 60% in size
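Screening of KB-3-1 cells (DMEM, 10% FBS, phenol-red free) ran from lowest to highest compound concentration; after 72 h at 37 °C viability was read luminescently and curves fitted.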
KB-V1 MDR tox: KB-V1 MDR subline cytotoxicity. KB-V1 MDR cells viability, CellTiter-Glo, 72 h. Potency, µM (doses to about 46.1 µM), most hits filed as cytotoxic. 400,000 tested, 3.4% active; also: % is scaled to controls: 0 for no effect and ±100 for the full control effect; nearly all actives have a fitted effect of over 60% in size
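Luminescent ATP read-out (CellTiter-Glo, 10 min) measures survival of drug-selected KB-V1 MDR cells after 72 h, 37 degrees C compound exposure. Medium: phenol-red-free DMEM, 10% FBS. Values from fitted concentration-response curves.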
HT1080-NT tox: kills 2HG-producing HT-1080-NT fibrosarcoma cells. HT-1080-NT fibrosarcoma viability, CellTiter-Glo ATP luminescence, 48 h. Potency, µM (series often up to 46.1 µM), for inactives: top-dose activity, negative = less viability, actives largely listed as cytotoxic. 360,000 tested, 1.6% active. AID 686970;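 also: NT is the 2HG producing partner of a matched IDH1 knockdown line; 0% = DMSO-treated cells and -100% = media-only wells without cells; nearly all actives have a fitted effect of over 55% in size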
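Toxicity toward the 2HG-producing NT line was scored as %Activity, normalised to DMSO and no-cell wells, from CellTiter-Glo luminescence after 48 hours' treatment.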
HT1080 IDH1KD tx: HT-1080 IDH1 knockdown cell toxicity (counter line); HT-1080 IDH1 knockdown viability, ATP luminescence, 48 h; Potency, µM (series often up to 46.1 µM), inactives show top-dose activity, negative = toxicity, usual class: cytotoxic; AID 686971; 360,000 tested, 2% active;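 also: 0% = DMSO wells and -100% = cell-free medium wells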
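% activity derives from luminescence (CellTiter-Glo), normalised to DMSO and no-cell wells. HT-1080-IDH1KD cells, 750/well, had 48 h compound exposure at 37 °C.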
S2 tox: reduces viability in counter-screen for ATXN expression inhibitors | Potency, µM (highest dose often 56.7 µM), usual class: cytotoxic | S2 cells (HEK-293 line with an ATXN2-luciferase reporter) viability, CellTiter-Fluor protease fluorescence, 24 h | 400,000 tested, 0.49% active; also: nearly all actives have a fitted effect of over 40% in size
Numbers without * were called inactive; i = inactive; ? = inconclusive; . = no result given; [ ] = remark or other dose. This is a sample that favours compounds with a hit; in the whole collection about 6.2% have one here. Calls follow the shape of the dose curve; as a rule, active = well fitted curve in the direction sought with a large enough effect; inconclusive = small, poorly fitted or top-dose-only effect, or another doubt; inactive = no such curve, though single readings can be large; an effect the other way counts as inactive or inconclusive. Potency is read from the fitted curve at half-maximal effect.

SMILES	ATXN2 expr inh	KB-3-1 tox	KB-V1 MDR tox	HT1080-NT tox	HT1080 IDH1KD tx	S2 tox
CCc1cc(-c2n[nH]c(=S)n2Cc2ccccc2)cs1	-5%	i	21µM*	8%	10%	?
COC(=O)CN1C(=O)S/C(=C/c2ccc(N3CCCCC3)o2)C1=O	73%	i	i	1%	7%	?
O=C(CN1CCCCCCC1)Nc1ccc(Cl)cc1Cl	18%	i	i	-5%	-9%	i
COc1cc([N+](=O)[O-])c2ncsc2c1	-11%	i	i	16%	22%	i
CCOC(=O)COc1ccc([N+](=O)[O-])cc1-c1ccnc2cc(-c3ccc(Cl)cc3)nn12	15%	i	?	.	.	i
COc1ccccc1CNC(=O)CCCn1c(=O)c2ccccc2n(Cc2ccccc2C#N)c1=O	-18%	i	i	.	.	i
CC1CCC(C(=O)NC(C(=O)NCc2cccnc2)C(C)C)CC1 (centres undefined)	2%	i	21µM*	1%	2%	?
Cc1cccc(N2CCN(C(=O)Cc3ccc(-n4c(=O)[nH]c5ccsc5c4=O)cc3)CC2)c1C	-12%	i	15µM*	9%	8%	i
CC(C)(C)C(=O)Cn1ncc(Cl)c(Cl)c1=O	.	i	?	13µM*	?	7.9µM*
Cc1ccn2c(c1)nc(=O)c1cc(S(=O)(=O)N3CCCCC3)c(Cl)cc12	5%	i	i	.	.	i
C(=C\c1ccccc1)/CN1CCN(C(CCc2ccccc2)c2nnnn2-c2ccc3c(c2)OCCO3)CC1 (centres undefined)	-7%	i	i	?	?	i
N/C(=N\OC(=O)c1ccc(Cl)c([N+](=O)[O-])c1)c1ccccn1	-1%	i	i	?	16µM*	i
C[C@H](c1ccccc1)N1C[C@@H](COCc2ccccc2)Oc2cc(N3CC[C@H](N(C)C)C3)ccc2S1(=O)=O	-10%	i	23µM*	?	?	.
COc1ccccc1-c1nc2ccccc2nc1-c1ccccc1	-6%	i	i	-1%	-1%	i
Cc1cc(NC(=O)Nc2ccc(F)cc2F)n(C)n1	?	?	i	?	?	i
Cc1ccc(Nc2nc(NCc3ccco3)c3ccccc3n2)cc1	?	?	?	?	23µM*	i
O=C1CN(C(=O)CSc2nc3cc(Cl)ccc3c(=O)n2Cc2ccccc2)c2ccccc2N1	12%[11.3 µM]	i	i	-8%	-10%	i
COc1ccc(OC)c(-c2oc3ccccc3c(=O)c2O)c1	3%	i	i	?	?	i
CC(=O)n1cc(Nc2ccccc2C(=O)O)c2ccccc21	3%	i	?	4%	17%	i
CCCC1S/C(=N/N=C/c2ccc(C)cc2)N(Cc2ccc(OC)cc2)C1=O (centres undefined)	-10%	?	13µM*	-1%	-1%	i
CCCCn1cnc2c(sc3nc4c(cc32)CSC(C)(C)C4)c1=O	-3%	i	21µM*	-4%	-4%	i
COc1ccccc1-c1cc(=O)c2c(O)ccc([N+](=O)[O-])c2o1	6%	21µM*	4.6µM*	5%	14%	i
O=C(NCc1ccccc1)c1cccc(COc2ccc3c(c2)CCC3)c1	0%	i	16µM*	-3%	-9%	i
COc1ccc(NS(=O)(=O)c2ccc(C)c(C(=O)N(C)Cc3ccc(C)cc3)c2)cc1	-26%	i	i	-15%	-15%	i
CCc1ccn2cc(-c3ccc4c(c3)OCO4)nc2c1	3.5µM*	?	?	12µM*	13µM*	?
SMILES	ATXN2 expr inh	KB-3-1 tox	KB-V1 MDR tox	HT1080-NT tox	HT1080 IDH1KD tx	S2 tox
CSc1ccccc1NC(=O)COc1ccc(Cl)cc1C	35%	?	13µM*	17%	18%	i
CCOc1ccc(Nc2c(S(=O)(=O)c3ccccc3)cnc3ccc(F)cc23)cc1	?	i	i	.	.	i
COc1ccc(-c2c[n+]3c(n2-c2ccccc2)SCC3)cc1	-35%	4.1µM*	i	-23%	?	i
COc1cc(/C=C/c2nnc3c4ccccc4ncn23)cc(OC)c1OC	9%	i	i	?	?	i
COc1cc(OC)c(NC(=O)C(C)n2c(=O)cc(-c3ccccc3)c3c(C)nn(C)c32)cc1Cl (centres undefined)	9%	i	i	.	.	i
CCC(C)(C)n1nnnc1C(C(C)C)N(Cc1ccco1)Cc1cc2cc3c(cc2[nH]c1=O)OCO3 (centres undefined)	?	?	15µM*	-2%	-28%	?
O=C(Nc1ncc2c(n1)CC(c1ccccc1)CC2=O)c1ccco1 (centres undefined)	8%	i	i	-7%	5%	i
O=C(CSS(=O)(=O)O)N1CCN(C(=O)c2ccoc2)CC1	0%	i	?	-6%	21%	i
CCOc1ccc(N2CC(C)Cn3c2nc2c3c(=O)n(CC(=O)O)c(=O)n2C)cc1 (centres undefined)	7%	i	?	.	.	i
Cc1cc(Cl)c(S(=O)(=O)N2CCN(c3ccc(F)cc3)CC2)cc1OCC(=O)NC1CCCCC1	-23%	0.73µM*	?	?	-23%	?
O=C(c1ccco1)N1CCN(C(=O)c2cc(-c3ccccc3)nc3ccccc23)CC1	11%	i	i	-22%	-16%	i
CCOc1ccc(S(=O)(=O)N2CCC(N3CCN(Cc4ccc(C)cc4)C(=O)C3=O)CC2)cc1	-4%	i	?	.	.	i
CSc1ncccc1C(=O)NCCN1Cc2ccccc2OC(c2ccccc2F)C1 (centres undefined)	.	.	.	.	.	i
O=c1c2ccccc2nnn1CSc1ccc2c(c1)OCCO2	19%	i	23µM*	-2%	-10%	i
Cn1cc(C(=O)NCc2ccccc2)c(=O)c2cc(S(=O)(=O)N3CCCCCC3)ccc21	10%	i	?	.	.	i
C=CCNC1=C2C[C@@H](C)C[C@H](OC)[C@@H](O)[C@@H](C)C=C(C)[C@H](OC(N)=O)[C@@H](OC)C=CC=C(C)C(=O)NC(=CC1=O)C2=O	1.1µM*	.	.	.	.	.
O=C(COc1ccccc1)Nc1ccc(C(=O)OCc2cc(=O)n3nc(C4CC4)sc3n2)cc1	12%	i	?	.	.	i
Cc1cccc(C(=O)OCC(=O)c2cccc(Br)c2)c1O	3%	i	i	18%	17%	i
c1ccc2c(Nc3ccc4c(c3)OCCO4)c3c(nc2c1)CCCC3	.	i	?	16µM*	?	i
COCCNC(=O)CSc1nc(-c2ccc(F)cc2)[nH]c1-c1ccc(Cl)cc1	.	i	i	.	.	.
